# Sm TGR inh: qHTS Assay for the Inhibitors of Schistosoma Mansoni Peroxiredoxins; Schistosoma mansoni thioredoxin glutathione reductase (TGR), Q962Y6; purified TGR, DTNB reduction, TNB absorbance 405 nm; Potency, µM (titrated, usually from 114 µM), for inactives: at the highest dose activity change, negative = inhibition, hits mostly inhibitors; 360,000 compounds, 3% hits; AID 485364, 2010; note: % is set by controls: 0 for no effect and ±100 for the full control effect; nearly all actives have a fitted effect of over 60% in size
#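 First, TGR (20 nM dispensed) and NADPH were mixed with compound. Second, a 15 min room-temperature incubation followed. Third, further NADPH and then DTNB were added to start the reaction. Finally, TNB absorbance was monitored kinetically.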
# Pf growth 96h: Primary qHTS for delayed death inhibitors of the malarial parasite plastid, 96 hour incubation; AID 504834, 2011; 320,000 compounds, 6.9% hits; P. falciparum luciferase reporter growth, 96 h; Potency, µM (doses to about 28.7 µM), for inactives: at the highest dose activity change, negative = inhibition, most hits filed as inhibitors; note: % is set by controls: 0 for no effect and ±100 for the full control effect
#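 P. falciparum expressing integrated firefly luciferase, in erythrocytes at 2% hematocrit, 0.05% parasitemia, incubated with compounds 96 h at 37 C, 5% CO2. Growth inhibition read as loss of luminescence; two-generation exposure targets delayed-death apicoplast inhibitors.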
# AmpC inh no detg: qHTS Inhibitors of AmpC Beta-Lactamase (assay without detergent). 330,000 compounds, 0.52% hits. P00811. AID 485341, 2010. Potency, µM (titrated, usually from 57.1 µM), for inactives: at the highest dose activity change, negative = inhibition, usual class: inhibitors. AmpC nitrocefin hydrolysis, absorbance 480 nm, 0.0001% Triton;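 note: plate controls were no compound for no effect and no enzyme for full effect; nearly all actives have a fitted effect of over 20% in size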
# Target sequence (P00811 whole entry, looked up): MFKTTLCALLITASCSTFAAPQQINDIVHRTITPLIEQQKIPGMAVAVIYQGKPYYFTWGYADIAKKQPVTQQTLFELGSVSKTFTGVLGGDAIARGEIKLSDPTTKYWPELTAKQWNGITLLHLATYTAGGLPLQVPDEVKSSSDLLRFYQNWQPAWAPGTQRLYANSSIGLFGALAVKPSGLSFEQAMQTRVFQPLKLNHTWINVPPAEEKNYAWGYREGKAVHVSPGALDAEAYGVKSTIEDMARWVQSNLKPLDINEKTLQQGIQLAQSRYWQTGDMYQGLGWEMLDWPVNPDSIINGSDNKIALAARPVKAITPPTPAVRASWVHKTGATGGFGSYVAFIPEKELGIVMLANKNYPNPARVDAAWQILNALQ
#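 AmpC (5.3 nM in the dispensed reagent) in 20 mM phosphate pH 7.0 with 0.01% (detergent screen) or 0.0001% Triton X-100 was preincubated with compounds for 15 min at room temperature. Nitrocefin was then added from an 800 uM solution, and hydrolysis was followed at 480 nm.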
# SARS PLpro yeast: qHTS of Yeast-based Assay for SARS-CoV PLP; S. cerevisiae expressing SARS-CoV PLpro, growth rescue; Potency, µM (top dose mostly 32.9 µM), inactives show at the top dose activity, positive = growth rescue, hits mostly activators; 330,000 compounds, 0.19% hits; AID 485353, 2010; calls by dose curve; note: 0% is about no effect; nearly all actives have a fitted effect of over 55% in size
# AmpC detergent: qHTS Inhibitors of AmpC Beta-Lactamase (assay with detergent); AID 485294, 2010; AmpC hydrolysis of nitrocefin, absorbance 480 nm, 0.01% Triton; Potency, µM (titrated, usually from 114 µM), for the others: top-dose activity change, negative = inhibition, usual class: inhibitors; P00811; 370,000 compounds, 0.041% hits;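 note: 0% = no-compound wells and -100% = no-enzyme wells; nearly all actives have a fitted effect of over 25% in size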
#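 20 mM phosphate pH 7.0 + 0.01% (detergent screen) or 0.0001% Triton X-100; 5.3 nM AmpC reagent; cpd preinc 15 min RT; nitrocefin (800 uM stock) to start; A480 q20 s × 4 min; Activity was normalised to no-enzyme and no-compound control wells.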
# Pf growth 48h: Primary qHTS for delayed death inhibitors of the malarial parasite plastid, 48 hour incubation. P. falciparum luciferase growth in erythrocytes, 48 h. Potency, µM (doses to about 28.7 µM), without a hit: at the highest dose activity change, negative = inhibition, hits mostly inhibitors. 310,000 compounds, 5.9% hits. AID 504832, 2011; note: % is set by controls: 0 for no effect and ±100 for the full control effect
#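 In quantitative HTS format, infected erythrocytes bearing luciferase-reporter parasites were treated for a single generation at 37 C. Luminescence after adding detection reagent served as the growth measure.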
# * marks the source's active call; other numbers are inactive results; ? = inconclusive; nt = no result given; [ ] = another dose, or the depositor's remark. This is a sample that favours compounds with a hit; in the whole collection about 12% have one here. Unless noted, calls come from the whole dose curve; as a rule, active = well fitted curve in the direction sought with a large enough effect; inconclusive = small, poorly fitted or top-dose-only effect, or another doubt; inactive = no such curve, though single readings can be large; an effect the other way counts as inactive or inconclusive. Potency is the fitted concentration of half-maximal effect.
SMILES,Sm TGR inh,Pf growth 96h,AmpC inh no detg,SARS PLpro yeast,AmpC detergent,Pf growth 48h
CS(=O)(=O)c1nc(S(=O)(=O)c2ccc(Cl)cc2)c(N2CCCCCC2)s1,-12.8%,13.1µM*,-3.4%,-4.3%,-0.2%,?
CS(=O)(=O)N(CC(=O)N1CCN(C(c2ccccc2)c2ccccc2)CC1)C1CCCCC1,1.3%,2.62µM*,82.8%,2.1%,-4.9%,nt
O=S(=O)(c1ccc(Cl)cc1)N1CCC2(CC1)OCCN2S(=O)(=O)c1cccs1,-18.2%,?,-12.9%,-2.7%,0.0%,13.1µM*
Cc1ccc(S(=O)(=O)N2CCOCC2)cc1NC(=O)COC(=O)c1cccnc1Cl,-0.9%,13.9%,0.2%,-1.2%,1.6%,-6.5%
COc1ccc(N(CC(=O)NCc2ccco2)C(=O)CNS(=O)(=O)c2ccc(Cl)cc2)cc1,?,2.08µM*,-10.3%,-1.2%,4.9%,-11.2%
CC(=O)N1CCN(c2ccc(NC(=O)c3ccc(C(C)(C)C)cc3)cc2)CC1,-20.3%,0.9%,175.0%,2.9%,0.0%,10.4µM*
CCC(Oc1ccccc1)C(=O)Nc1ccccc1OCc1cc(=O)n2ccccc2n1 (centres undefined),4.0%,nt,nt,nt,17.4%,nt
CC(=O)Nc1ccc(N=Nc2ccccc2)cc1,-17.9%,-6.8%,-9.9%,-10.6%,?,175.8%
COc1ccc(N2C(=O)CSC23C(=O)N(CC(=O)NC2CCCC2)c2ccccc23)cc1 (centres undefined),-10.4%,8.28µM*,1.0%,1.8%,-5.4%,-4.9%
Cn1c(=O)n(C)c2cc(S(=O)(=O)N3CCOCC3)ccc21,-11.4%,nt,-13.6%,2.5%,-7.0%,-9.5%
CCOc1ccc(NC(=O)C(=O)c2cc(C)n(-c3cc(C)cc(C)c3)c2C)cc1,1.2%,nt,nt,nt,9.6%,nt
CCOc1ccc(NC(=O)CSC2=Nc3ccccc3C3=NC(CC(=O)NCc4ccccc4OC)C(=O)N23)cc1 (centres undefined),8.7%,nt,nt,nt,10.0%,nt
O=C(COc1ccc(Br)cc1)Nc1cccc2cccnc12,16.7%,nt,nt,nt,5.9%,nt
O=C(Nc1ccccc1)/C(=C/c1ccccc1)c1ccccc1,-0.1%,4.15µM*,-29.1%,-12.0%,-0.5%,14.7µM*
Cc1cc(C)cc(N2CC(c3nnc(NC(=O)c4ccco4)s3)CC2=O)c1 (centres undefined),1.9%,nt,nt,nt,25.4%,nt
CN(Cc1nc(Cc2ccccc2F)no1)[C@@H]1CS(=O)(=O)C[C@H]1O,5.6%,11.7µM*,-11.3%,1.1%,4.3%,34.1%
CCOC(=O)c1c(-c2ccc(C)o2)csc1NC(=O)CSc1nncs1,4.47µM*,30.6%,-10.5%,-6.5%,-11.8%,10.4µM*
c1ccc(Nc2ccccc2Nc2ccccn2)nc1,-6.3%,19.9%,-39.2%,8.1%,-8.8%,?
COC(=O)C1=NNC2C(=O)N(c3ccc(C)cc3)C(=O)C12 (centres undefined),-0.2%,?,-7.6%,-0.9%,-23.7%,12.1%
CCN(CC)S(=O)(=O)c1cccc(-c2cn3cccnc3n2)c1,-8.1%,14.7µM*,-16.8%,0.0%,-14.9%,4.15µM*
C[C@H](NC(=O)c1nc[nH]c1C(=O)NCc1ccc(CNC(=O)OC(C)(C)C)cc1)C(=O)OC(C)(C)C,4.3%,1.31µM*,115.7%,-0.8%,-11.6%,?
COc1ccc(C2CC(=O)C3=C(C2)Nc2ccccc2NC3c2coc3ccccc3c2=O)cc1OC (centres undefined),0.1%,-19.0%,7.1%,-28.3%,-14.9%,7.38µM*
COc1ccc(-c2cc(-c3cc(OC)ccc3O)[nH]n2)cc1,-0.1%,nt,-33.4%,-21.1%,?,nt
CCc1n[nH]c(=S)n1/N=C/c1cc(OC)cc([N+](=O)[O-])c1O,-16.9%,64.8%[5.75 µM],-30.0%,-4.1%,-9.1%,-5.3%
COc1ccc2c(c1)c1ncn(Cc3ccc(F)cc3)c(=O)c1n2C,0.2%,?,101.3%,-0.6%,-6.2%,-11.0%
SMILES,Sm TGR inh,Pf growth 96h,AmpC inh no detg,SARS PLpro yeast,AmpC detergent,Pf growth 48h
Cc1ccc([N+](=O)[O-])cc1S(=O)(=O)N1CCn2cccc2C1c1ccc(F)c(F)c1 (centres undefined),-9.9%,nt,nt,nt,4.3%,nt
C#CCOCCOCCOCCNc1nc(N2CCOCC2)nc(N2CCN(C(=O)CCCCCCCCCCNC(=O)[C@H](CO)n3cc(CCCSC)nn3)CC2)n1,-9.1%,0.522µM*,286.6%,3.3%,2.2%,0.522µM*
Cc1onc(-c2c(F)cccc2Cl)c1C(=O)NCc1cccs1,8.0%,8.3%,-11.8%,-1.0%,?,9.8%
COc1ccccc1S(=O)(=O)Cc1ccc(C(=O)NCc2ccco2)o1,-27.4%,5.4%,-1.4%,1.2%,-14.3%,13.0%
Cc1ccc(NP(=O)(Nc2ccc(C)cc2)Nc2ccc(C)cc2)cc1,-8.3%,?,-54.7%,-0.8%,-8.4%,11.7µM*
Cc1ccc(C2C=C(c3ccc(Cl)cc3)Nc3nc(NC(=O)c4ccco4)nn32)cc1 (centres undefined),12.6µM*,nt,nt,nt,4.5%,nt
Cc1cc(N/N=C/c2cccc([N+](=O)[O-])c2)nc(-n2nc(C)cc2C)n1,5.0%,1.04µM*,-0.1%,-0.7%,3.7%,?
COc1ccc(-c2nn(-c3ccccc3)cc2/C=N/O)cc1OC,1.6%,3.1%,-14.5%,-2.4%,4.2%,-13.2%
O=c1cc(O)n(-c2ccc(Cl)cc2)c(=S)[nH]1,?,43.7%,-33.0%,13.4%,-4.6%,nt
COc1ccc(-c2nc3ccccc3c(C(=O)Nc3ccc(S(=O)(=O)Nc4cc(C)on4)cc3)c2C)cc1,-11.0%,?,-31.4%,5.9%,?,10.4µM*
